DT40 TDP1 no CPT = qHTS for Inhibitors of human tyrosyl-DNA phosphodiesterase 1 (TDP1): qHTS in cells in absence of CPT. actives 15% (n = 420,000). AID 686978, 2013. DT40 Tdp1-/- hTDP1 cells, no CPT, ATP luminescence, 48 h. Potency, µM (top dose mostly 46.2 µM), for the others: at the highest dose activity change, negative = growth inhibition, hits mostly inhibitors; note: potency is the fitted concentration of half-maximal effect; % is set by controls: 0 for no effect and ±100 for the full control effect; nearly all actives have a fitted effect of over 55% in size
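Readout: luminescence from CellTiter-Glo after 30 min in the dark at RT. Cells: DT40 Tdp1-/- with stable hTDP1, 400/well. Exposure: compounds alone, ≥48 hr, 37 °C.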
uPA generation = qHTS for Inhibitors of Cell Surface uPA Generation; actives 0.31% (n = 330,000); Potency, µM (titrated, usually from 38.3 µM), without a hit: at the highest dose activity change, negative = inhibition, usual class: inhibitors; cell surface uPA generation assay, qHTS; AID 540303, 2011; active = well fitted inhibition curve with a large enough effect; inconclusive = small, poorly fitted or top-dose-only effect; inactive = no such curve, though single readings can be large or run the other way; tested in mouse RAW 264.7 cells; note: potency is the fitted concentration of half-maximal effect; % is set by controls: 0 for no effect and ±100 for the full control effect; nearly all actives have a fitted effect of over 55% in size
miR-21 reporter = qHTS Assay for Modulators of miRNAs and/orActivators of miR-21; HeLa miR-21 FLuc reporter, luciferase, 48 h; Potency, µM (doses to about 38.3 µM), inactives show at the top dose activity change, positive = activation, most hits filed as activators; 340,000 tested, under 10 active;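 note: % of control where 0% means no effect; miR-21 action dims this reporter so a rising signal means less miR-21 action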
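HeLa cells stably expressing CMV-driven firefly luciferase with a downstream miR-21 binding sequence, endogenously expressing miR-21, were treated with titrations (up to about 40uM final) for 48 hours at 37 degree Celsius. Luciferase luminescence was read after lysis.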
DT40 TDP1 CPT = qHTS for Inhibitors of human tyrosyl-DNA phosphodiesterase 1 (TDP1): qHTS in cells in presence of CPT; chicken DT40 Tdp1-/-;hTDP1 cells + 20 nM CPT, ATP luminescence, 48 h; Potency, µM (doses to about 46.2 µM), for the others: at the highest dose activity change, negative = growth inhibition, usual class: inhibitors; actives 12% (n = 420,000); note: potency is the fitted concentration of half-maximal effect; % is set by controls: 0 for no effect and ±100 for the full control effect; nearly all actives have a fitted effect of over 55% in size
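Chicken DT40 Tdp1-/- cells stably complemented with human TDP1 were seeded at 400 cells/well in medium containing 20 nM camptothecin, exposed to pin-transferred compounds, and grown at 37 °C for at least 48 hr. Viability was read as ATP luminescence.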
TDP1 block = qHTS Assay for Inhibitors of Tyrosyl-DNA Phosphodiesterase (TDP1). Tyrosyl-DNA phosphodiesterase 1 (Homo sapiens), Q9NUW8. recombinant TDP1, AlphaScreen DNA substrate cleavage. actives 0.28% (n = 350,000). Potency, µM (doses to about 130 µM), for inactives: at the highest dose activity change, negative = inhibition, usual class: inhibitors. AID 485290, 2010; note: potency is the fitted concentration of half-maximal effect; % is set by controls: 0 for no effect and ±100 for the full control effect; nearly all actives have a fitted effect of over 40% in size
Target sequence (Q9NUW8 whole entry, looked up): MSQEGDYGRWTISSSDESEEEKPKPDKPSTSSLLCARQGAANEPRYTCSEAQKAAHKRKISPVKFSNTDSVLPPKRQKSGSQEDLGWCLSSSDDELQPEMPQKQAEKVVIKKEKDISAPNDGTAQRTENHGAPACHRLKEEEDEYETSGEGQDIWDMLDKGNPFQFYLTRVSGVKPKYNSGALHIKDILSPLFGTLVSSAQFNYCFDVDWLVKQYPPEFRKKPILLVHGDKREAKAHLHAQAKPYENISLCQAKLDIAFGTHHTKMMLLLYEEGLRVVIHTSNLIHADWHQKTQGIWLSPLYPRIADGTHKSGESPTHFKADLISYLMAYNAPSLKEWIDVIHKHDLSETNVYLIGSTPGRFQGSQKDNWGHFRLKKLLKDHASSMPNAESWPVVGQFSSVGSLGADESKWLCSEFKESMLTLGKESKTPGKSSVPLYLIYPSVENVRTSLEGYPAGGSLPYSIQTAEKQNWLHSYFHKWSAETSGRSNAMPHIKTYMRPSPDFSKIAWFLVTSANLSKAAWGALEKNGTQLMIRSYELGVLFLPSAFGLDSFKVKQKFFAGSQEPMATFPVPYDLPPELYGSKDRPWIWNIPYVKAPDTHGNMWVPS
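AlphaScreen read-out: signal falls as enzyme removes the 3' tyrosine-FITC from a 5'-biotinylated DNA oligo (15 nM, 5 min, RT). Enzyme was E. coli-made recombinant Tdp1 at 1 nM, exposed to compound for 15 min beforehand; beads 10 ug/ml, 10 min.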
* marks the source's active call; other numbers are inactive results; ? = inconclusive; · = not tested or not shown; [ ] = dose if it differs, or a comment. Sampled rows, rich in hits. Any-hit rate of the full collection: about 16%. Unless noted, calls come from the whole dose curve; as a rule, active = well fitted curve in the direction sought with a large enough effect; inconclusive = small, poorly fitted or top-dose-only effect, or another doubt; inactive = no such curve, though single readings can be large; an effect the other way counts as inactive or inconclusive.

SMILES | DT40 TDP1 no CPT | uPA generation | miR-21 reporter | DT40 TDP1 CPT | TDP1 block
CCOc1ccc(NC(=O)CSc2cn(CCNC(=O)c3ccccc3F)c3ccccc23)cc1 | ? | · | 3% | ? | 6%
O=C(COC(=O)C1CC2C=CC1C2)NCc1ccco1 (stereo not drawn) | -25% | -5% | 0% | -25% | 28µM*
CCCS(=O)(=O)NCCc1csc2nc(-c3ccc(OC)cc3)nn12 | ? | · | -10% | ? | 8%
Cc1nc2c(=O)n(C)c(=O)n(C)c2nc1Cl | 1.2µM* | -22% | ? | 0.58µM* | 3%
COC(=O)c1ccc(NC(=O)c2cc(-c3ccncc3)nc3ccccc23)cc1 | ? | -24% | · | ? | 4%
CCCCSCc1nc2nc(Cl)c(Cl)nc2[nH]1 | 18µM* | · | · | 16µM* | ·
COCCn1c(N)c(C(=O)NCc2cccs2)c2nc3ccccc3nc21 | -5% | 4% | 3% | -21% | ?
COc1ccc(NC(C)=O)cc1NC(=O)CN1CCN(CC(=O)Nc2ccccc2Cl)CC1 | 21µM* | 3% | 10% | ? | 7%
N#C/C(=N\Nc1ccc(F)cc1)C(=O)C1CC1 | -26% | 1% | -13% | ? | ·
CCOc1ccc(OCCNC(=O)c2cc(C3CC3)nc3c2cnn3C(C)C)cc1 | 5.2µM* | 4% | · | 16µM* | -6%
COc1ccc(Cl)cc1N(C)C(=O)CCc1nc(-c2ccc(C)cc2)no1 | 23µM* | 26% | 8% | 18µM* | 2%
O=C(/C=C/c1cc([N+](=O)[O-])ccc1OC(F)F)Nc1cccc([N+](=O)[O-])c1 | 2% | 5% | -6% | 1% | ·
CCCCNC(=O)C1CCN(Cc2ccc(OCc3ccccc3)c(OC)c2)CC1 | ? | ? | -38% | ? | ·
CCOC(=O)C1=CN(C)C=C(C(=O)OCC)C1c1ccsc1 | -13% | 2% | -1% | -25% | ·
Cc1ccc(C)c(N2CCN(C(=O)c3cc(S(=O)(=O)N4CCOCC4)ccc3F)CC2)c1 | 13µM* | -2% | 0% | 15µM* | 0%
O=C1NCC(COc2ccc([N+](=O)[O-])cc2)O1 (stereo not drawn) | 24% | 6% | -1% | -3% | ·
CCNC(=O)C(Cc1ccccc1)NC(=O)OCc1ccccc1 (stereo not drawn) | -18% | -1% | -1% | -2% | -3%
COc1ccc(CN2CCN(S(=O)(=O)c3ccccc3)CC2)cc1Br | ? | · | -3% | ? | -15%
Cc1cc(C)cc(C(O)c2ncc(-c3ccc4ccccc4c3)[nH]2)c1 (stereo not drawn) | ? | · | · | 23µM* | ·
CCOc1ccc(Br)cc1CNCCSc1nnnn1-c1ccccc1 | ? | · | -1% | 18µM* | 2%
C/C(NCCc1ccc(O)cc1)=C1/CCOC1=O | 1% | · | · | -14% | ·
COc1ccc(CNC(=O)N2[C@H]3CC[C@@H]2C=C(c2ccc(F)cc2OCc2ccccc2)C3)cc1OC | 7.3µM* | · | · | 8.2µM* | ·
Cc1cccc(N2CCN(S(=O)(=O)c3cc(C(=O)Nc4ccc(Oc5ccccc5)cc4)ccc3F)CC2)c1C | ? | · | 22% | 5.2µM* | 5%
O=C(Nc1ccccc1C(=O)Nc1ccc(Br)cn1)c1ccccc1Cl | ? | 4% | · | 15µM* | 1%
Cc1ccc(Nc2sc(C(=O)c3ccccc3)c(N)c2C(N)=O)cc1 | ? | · | ? | ? | 5%
SMILES | DT40 TDP1 no CPT | uPA generation | miR-21 reporter | DT40 TDP1 CPT | TDP1 block
CCOC(=O)c1ccc(NC(=O)Cc2ccc(-n3c(CC)nc4cccnc43)cc2)cc1 | 26µM* | · | 1% | 18µM* | 6%
CCCc1cc(=O)oc2c3c(cc(OCC(=O)N4CCC[C@H]4C(=O)O)c12)OC(C)(C)CC3 | 0% | 4% | -3% | -1% | ·
CN(C)c1nc(=NCc2ccco2)ss1 | 0.037µM* | 0% | ? | 0.15µM* | 9%
O=C(CN1CCCCC1)Nc1cc(S(=O)(=O)N2CCOCC2)ccc1N1CCCC1 | -17% | 2% | · | -19% | 1%
CCOC(=O)c1sc2nc(N3CCOCC3)c3c(c2c1N)CCCC3 | -19% | 2% | 1% | ? | 4%
CC(=O)Nc1ccc(NC(=O)c2ccccc2C)cc1 | 6% | 3% | -11% | -2% | 1%
COc1ccc(C(=O)Nc2ccc3nc4n(c(=O)c3c2)CCCCC4)cc1OC | -20% | · | -30% | -8% | 0%
CCOC(=O)C1CCCN(C(=O)Cn2c(=O)cc(C)c3c(C)nn(C)c32)C1 (stereo not drawn) | ? | · | 10% | ? | 3%
O=C(NCCn1cc(SCc2ccc(F)cc2)c2ccccc21)c1c(F)cccc1F | ? | 10µM* | ? | ? | 6%
COc1ccc(CNC(=O)C(=O)Nc2c3c(nn2-c2ccccc2)CSC3)cc1 | ? | · | 1% | ? | 5%
Cc1cccnc1C(NC(=O)C1CCN(CCCc2ccccc2)CC1)c1ccc(F)cc1 (stereo not drawn) | 23µM* | · | · | ? | ·
c1ccc(OCCCN2CCCC2)cc1 | -2% | · | -12% | -4% | -11%
CCC(C)NCCOc1ccc(C(C)(C)c2ccccc2)cc1 (stereo not drawn) | 16µM* | -5% | ? | ? | -3%
Cc1nnc(SCc2nc3ccccc3[nH]2)s1 | -13% | -5% | -18% | 3% | 8%
Cc1ccc(N(C)S(=O)(=O)c2ccc(-c3cc(C)no3)s2)cc1 | -83% | 2.2µM* | 22% | 6.5µM* | -3%
Cc1ccccc1NC(=O)COC(=O)c1c[nH]c(=O)[nH]c1=O | -4% | 7% | -1% | -2% | 7%
O=C(NCc1ccccn1)C(=O)N/N=C/c1ccccc1O | 23µM* | 0% | 0% | ? | ·
CC1CCc2cc(F)ccc2N1S(=O)(=O)c1ccc(Cl)nc1 (stereo not drawn) | ? | -7% | 3% | 15µM* | -3%
CC(=O)Nc1ccc(C(=O)N/N=C/c2ccccc2OCc2ccccc2)cc1 | 21µM* | -9% | 10% | ? | 6%
CCc1nc2ccc(C(=O)Nc3cc(-c4ccccc4)ccc3OC)cn2c1N(C=O)CCC(C)C | 15µM* | · | · | 16µM* | ·
CC(=O)Nc1ccc(/C(C)=N/NC(=O)c2ccncc2)cc1 | -24% | 2% | -8% | 18% | 4%
Cn1nc(C(F)(F)F)c(/C=N/OC(=O)c2ccccc2)c1Cl | -7% | · | 0% | -12% | -2%
CCCCOCCCNC(=O)C[C@@H]1C[C@@]2(C(=O)OC)CCCCC=C2N(Cc2cccc3ccccc23)C1=O | 21µM* | · | · | ? | ·
